Source: PubChem BioAssay AID1159580 (chemical genetic matrix, 2015)
Values joined by “and” are separate entries in the source; they are usually repeats but may differ in a detail not shown here. Equal values may be shown once. In all, about 5,500 compounds went through this assay and about 2,000 (36%) were called active. About 18% were inconclusive and are not listed. Cut-off read from the data, not from the text of the source: active = normalized growth mostly below about 0.91 (no sharp cut-off); inconclusive = no clear call, values can overlap the other calls; inactive = mostly above about 0.92. Some of the results follow.

Experiment: chemical genetic growth profiling, strain panel (AID 1159580);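 note: tested at 20 µM; growth read once vehicle control cultures reached saturation at 30 °C; 1 = growth at the plate median or of vehicle wells; lower values mean less growth of the strain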
Settings: S. cerevisiae deletion strains, growth OD

Measured: normalized growth

COc1ccc2c(=O)c(-c3cc4c(cc3OC)OCO4)coc2c1
inactive: locus YAL021C, strain ccr4, active compounds read low 1 | locus YAL026C, strain drs2, active compounds read low 1.01 | locus YAL030W, strain snc1, active compounds read low 1 | locus YBL061C, strain skt5, active compounds read low 1.01 | locus YBR009C, strain hhf1, active compounds read low 1 | locus YBR021W, strain FUR4, active compounds read low 0.907 | locus YBR023C, strain chs3, active compounds read low 1.01 | locus YBR171W, strain sec66, active compounds read low 1.01 | locus YBR229C, strain ROT2, active compounds read low 1 | locus YBR231C, strain swc5, active compounds read low 1.01 | locus YBR279W, strain paf1, active compounds read low 1.02 | locus YCL011C, strain gbp2, active compounds read low 1.01 | locus YCL016C, strain dcc1, active compounds read low 1.01 | locus YCL029C, strain bik1, active compounds read low 1 | locus YCL061C, strain MRC1, active compounds read low 1.01 | locus YCL069W, strain vba3, active compounds read low 1 | locus YCR088W, strain abp1, active compounds read low 1.01 | locus YDL005C, strain med2, active compounds read low 1.01 | locus YDL035C, strain GPR1, active compounds read low 1 | locus YDL040C, strain nat1, active compounds read low 1.01 | locus YDL074C, strain BRE1, active compounds read low 1.04 | locus YDL101C, strain DUN1, active compounds read low 1.05 | locus YDL185W, strain tfp1, active compounds read low 1.02 | locus YDL192W, strain arf1, active compounds read low 1.01 | locus YDR001C, strain nth1, active compounds read low 1.01 | locus YDR069C, strain doa4, active compounds read low 1.02 | locus YDR101C, strain arx1, active compounds read low 0.997 | locus YDR137W, strain rgp1, active compounds read low 0.971 | locus YDR159W, strain sac3, active compounds read low 1.03 | locus YDR162C, strain NBP2, active compounds read low 1.03 | locus YDR195W, strain ref2 1.03 | locus YDR297W, strain sur2, active compounds read low 1.01 | locus YDR318W, strain mcm21, active compounds read low 1 | locus YDR334W, strain swr1, active compounds read low 1.03 | locus YDR335W, strain msn5, active compounds read low 1.01 | locus YDR388W, active compounds read low 0.997 | locus YDR392W, strain spt3, active compounds read low 1.02 | locus YDR502C, strain sam2, active compounds read low 1.02 | locus YEL003W, strain gim4, active compounds read low 1.01 | locus YEL037C, strain rad23, active compounds read low 1.01 | locus YEL061C, strain CIN8 (second series), active compounds read low 1.01 | locus YER015W, strain faa2, active compounds read low 1.01 | locus YER016W, strain bim1, active compounds read low 1.01 | locus YER110C, active compounds read low 1.01 | locus YER111C, strain swi4, active compounds read low 1.01 | locus YER155C, strain BEM2 (second series), active compounds read low 1 | locus YER155C, strain BEM2, active compounds read low 1 | locus YER167W, strain BCK2, active compounds read low 1.02 | locus YFR010W, strain ubp6, active compounds read low 1.02 | locus YGL078C, strain dbp3, active compounds read low 1 | locus YGL086W, strain mad1, active compounds read low 0.993 | locus YGL167C, strain pmr1, active compounds read low 1.01 | locus YGL173C, strain kem1, active compounds read low 1 | locus YGL227W, strain vid30, active compounds read low 1.01 | locus YGL240W, strain doc1, active compounds read low 1 | locus YGL248W, strain PDE1, active compounds read low 1.02 | locus YGL253W, strain hxk2, active compounds read low 1.01 | locus YGR135W, strain pre9, active compounds read low 1 | locus YGR252W, strain gcn5, active compounds read low 0.907 | locus YHR013C, strain ard1, active compounds read low 1.03 | locus YHR027C, strain rpn1, active compounds read low 1.02 | locus YHR030C, strain SLT2, active compounds read low 0.98 | locus YHR079C, strain IRE1 (second series), active compounds read low 1.03 | locus YHR079C, strain IRE1, active compounds read low 0.982 | locus YHR094C, strain hxt1, active compounds read low 1.02 | locus YHR129C, strain ARP1, active compounds read low 1.03 | locus YHR142W, strain chs7, active compounds read low 0.987 | locus YHR200W, strain rpn10, active compounds read low 1.03 | locus YIL066C, strain RNR3, active compounds read low 1.02 | locus YIL073C, strain SPO22, active compounds read low 1.07 | locus YIL125W, strain kgd1, active compounds read low 1 | locus YIR030C, strain dcg1, active compounds read low 1.02 | locus YJL092W, strain hpr5, active compounds read low 1.02 | locus YJL095W, strain BCK1 (second series), active compounds read low 1.01 | locus YJL095W, strain BCK1, active compounds read low 1.01 and 0.987 | locus YJL115W, strain asf1, active compounds read low 1.02 | locus YJL129C, strain trk1, active compounds read low 0.996 | locus YJL134W, strain LCB3, active compounds read low 1.02 | locus YJL154C, strain vps35, active compounds read low 1 | locus YJL164C, strain tpk1, active compounds read low 1.02 | locus YJL166W, strain qcr8, active compounds read low 1 | locus YJL168C, strain set2, active compounds read low 1.02 | locus YJL187C, strain SWE1 (second series), active compounds read low 1.03 | locus YJL187C, strain SWE1, active compounds read low 1 | locus YJR066W, strain TOR1, active compounds read low 0.927 | locus YKL009W, strain mrt4, active compounds read low 0.952 | locus YKL068W, active compounds read low 1.03 | locus YKL085W, strain MDH1 (second series), active compounds read low 1.02 | locus YKL085W, strain MDH1, active compounds read low 1.02 | locus YKL160W, strain elf1, active compounds read low 1.01 | locus YKL190W, strain CNB1, active compounds read low 1.04 | locus YKR001C, strain vps1, active compounds read low 1.01 | locus YKR026C, strain gcn3, active compounds read low 1.01 | locus YKR091W, strain srl3, active compounds read low 1.01 | locus YLL001W, strain dnm1, active compounds read low 1.01 | locus YLL026W, active compounds read low 1.01 | locus YLL041C, strain sdh2, active compounds read low 1.01 | locus YLR027C, strain aat2, active compounds read low 1 | locus YLR039C, strain RIC1, active compounds read low 1.13 | locus YLR058C, strain SHM2, active compounds read low 1.02 | locus YLR102C, strain apc9, active compounds read low 1.01 | locus YLR113W, strain HOG1, active compounds read low 1.01 | locus YLR221C, strain rsa3, active compounds read low 1 | locus YLR258W, strain gsy2, active compounds read low 1 | locus YLR262C, strain YPT6 (second series), active compounds read low 1.01 | locus YLR262C, strain YPT6, active compounds read low 1.06 | locus YLR268W, strain sec22, active compounds read low 0.972 | locus YLR320W, strain mms22, active compounds read low 1.02 | locus YLR330W, strain CHS5, active compounds read low 1.02 | locus YLR342W, strain FKS1 (second series), active compounds read low 0.997 | locus YLR342W, strain FKS1, active compounds read low 1.01 | locus YLR357W, strain rsc2, active compounds read low 1.1 | locus YLR370C, strain arc18, active compounds read low 1.01 | locus YLR371W, strain rom2, active compounds read low 1.04 | locus YLR384C, strain iki3, active compounds read low 0.998 | locus YLR418C, strain cdc73, active compounds read low 1.05 | locus YML016C, strain PPZ1, active compounds read low 1.02 | locus YML032C, strain rad52, active compounds read low 0.98 | locus YML120C, strain ndi1, active compounds read low 1.02 | locus YML124C, strain tub3, active compounds read low 1.03 | locus YMR058W, strain fet3, active compounds read low 1.02 | locus YMR078C, strain ctf18, active compounds read low 1.02 | locus YMR125W, strain sto1, active compounds read low 1.04 | locus YMR129W, active compounds read low 1.01 | locus YMR205C, strain PFK2, active compounds read low 1.01 | locus YMR223W, strain ubp8, active compounds read low 1.01 | locus YMR231W, strain pep5, active compounds read low 1.01 | locus YMR307W, strain GAS1, active compounds read low 0.979 | locus YNL067W, strain RPL9B, active compounds read low 1.03 | locus YNL071W, strain lat1, active compounds read low 1 | locus YNL153C, strain GIM3, active compounds read low 1.04 | locus YNL183C, strain NPR1, active compounds read low 0.944 | locus YNL209W, strain ssb2, active compounds read low 1.01 | locus YNL233W, strain BNI4, active compounds read low 1.03 | locus YNL248C, strain rpa49, active compounds read low 1.02 | locus YNL250W, strain rad50, active compounds read low 1.06 | locus YNL271C, strain bni1, active compounds read low 1.02 | locus YNL298W, strain CLA4, active compounds read low 0.969 | locus YNL307C, strain MCK1, active compounds read low 0.97 | locus YNL322C, strain KRE1 (second series), active compounds read low 1.01 | locus YNL322C, strain KRE1, active compounds read low 1.02 | locus YNR049C, strain mso1, active compounds read low 1.01 | locus YNR052C, strain pop2, active compounds read low 1.02 | locus YOL012C, strain htz1 1.12 | locus YOL147C, strain pex11, active compounds read low 1 | locus YOR001W, strain rrp6, active compounds read low 1 | locus YOR061W, strain CKA2, active compounds read low 1.02 | locus YOR069W, strain VPS5, active compounds read low 1.02 | locus YOR070C, strain gyp1, active compounds read low 1 | locus YOR080W, strain dia2, active compounds read low 1.01 | locus YOR083W, strain WHI5, active compounds read low 0.999 | locus YOR106W, strain vam3, active compounds read low 1 | locus YOR136W, strain idh2, active compounds read low 1.01 | locus YOR144C, strain elg1, active compounds read low 1.04 | locus YOR184W, strain ser1, active compounds read low 0.957 | locus YOR231W, strain MKK1, active compounds read low 0.993 | locus YOR265W, strain rbl2, active compounds read low 1.01 | locus YOR270C, strain vph1, active compounds read low 1.04 | locus YOR290C, strain snf2, active compounds read low 1.02 | locus YOR316C, strain cot1, active compounds read low 1.02 | locus YPL051W, strain arl3, active compounds read low 1 | locus YPL078C, strain atp4, active compounds read low 1.01 | locus YPL106C, strain sse1, active compounds read low 0.996 | locus YPL240C, strain hsp82, active compounds read low 0.995 | locus YPL241C, strain CIN2, active compounds read low 1.04 | locus YPL256C, strain CLN2, active compounds read low 0.963 | locus YPR119W, strain clb2, active compounds read low 1.02 | locus YPR141C, strain kar3, active compounds read low 1.03 | locus YPR163C, strain tif3, active compounds read low 0.992 | locus YPR167C, strain met16, active compounds read low 1.02 | strain wtn01, active compounds read low 1.01
